Measured values reported in PubChem BioAssay (NCATS).
Results filed as inconclusive are left out. Where a call stands in place of a potency, no number is given. Active and inactive are the calls of the source. Calls come from the whole dose curve; as a rule, active = well fitted cell-killing curve with a large enough effect; inconclusive = small, poorly fitted or top-dose-only effect, or effect the other way; inactive = flat fitted curve, though single readings scatter.

Experiment: MultiTox-Fluor Cytotoxicity Assay - LYMP1-001 - Dead Cells (AID 946)
Settings: LYMP1-001 lymphoblastoid cells, dead-cell protease fluorescence; series mostly up to 92.2 µM
Excerpt: NIH Chemical Genomics Center [NCGC]
NIH Molecular Libraries Screening Centers Network [MLSCN]
National Institutes of Environmental Health Sciences [NIEHS]
National Toxicology Program [NTP]
We have developed a 1536-well cell-based assay for quantitative high throughput screening (qHTS) against a number of cell lines to determine in vitro cytotoxicity of small molecules. This particular assay uses a human lymphoblastoid cell line (LYMP1-001) purchased from Coriell Institute for Medical Research.
NCGC Assay Protocol Summary:
The MultiTox-Fluor Cytotoxicity Assay (Promega) is a homogeneous method to simultaneously measure the relative number of live and dead cells in culture by detecting changes in cell membrane integrity. There are two fluorogenic peptide substrates in the assay reagent. Viable cells are determined when the cell-permeant substrate (GF-AFC) enters the cell and is cleaved by protease from live cells resulting in liberated fluorophore. This live-cell protease activity restricted to viable cells is proportional to cell number. The dead cells are determined by using fluorogenic cell-impermeant peptide substrate (bis-AAF-R110) which cleaved by dead cell proteases leaking from damaged cell membrane.
Using the MultiTox-Fluor Cytotoxicity Assay, the relative number of dead cells was measured in the lymphoblastoid cell line with complete culture medium following compound treatment for 16 hours. The assay was performed in opaque black Kalypsys 1536-well plates. In the screen, tetraoctylammonium bromide was used as positive control. Library compounds were measured for their ability to cause acute toxicity in the cell line, as reflected by an increase in dead cell protease activity, in a concentration-dependent manner. Data were normalized to the controls for basal activity (DMSO only) and 100% stimulation (15 uM tetraoctylammonium bromide). AC50 values were determined from concentration-response data modeled with the standard Hill equation.
qHTS protocol for MultiTox-Fluor Cytotoxicity assay
[Step] [Parameter] [Value] [Description]
1. Reagent; 5 uL; 2500 lymphoblastoid cells/well
2. Time; 5 hr; 37 C incubation
4. Controls; 23 nL; Tetraoctylammonium bromide 6.4pM to 92 uM
5. Time; 16 hr; 37 C incubation
6. Reagent; 5 uL; MuliTox-Fluor Assay reagent
7. Time; 60 min; Room Temperature
8. Detection; dead-cell fluorescence (Ex/Em=485/520); EnVision plate reader
Keywords: cytotoxicity, lymphoblastoid cell line, fluorescence, NTPHTS, NTPHTS_NCGC, NIEHS, EPA, DSSTox, MLSMR, MLSCN, NIH Roadmap, qHTS, NCGC
Potency is the fitted concentration of half-maximal effect.

Row | SMILES | Potency
1 | O=c1c(O)c(-c2ccc(O)cc2)oc2cc(O)cc(O)c12 | inactive
2 | CC1=C(/C=C/C(C)=C/C=C/C(C)=C/C(=O)Nc2ccc(O)cc2)C(C)(C)CCC1 | 79.4 µM (active)
3 | O=c1cc(-c2ccc(O)cc2)oc2cc(O)cc(O)c12 | 79.4 µM (active)
4 | O=c1c(-c2ccc(O)cc2)coc2cc(O)ccc12 | inactive
5 | CCCCC1C(=O)N(c2ccccc2)N(c2ccccc2)C1=O | inactive
6 | CN(C)CCC(c1ccccc1)c1ccccn1 (centres undefined) | inactive
7 | CC/C(=C(\c1ccccc1)c1ccc(OCCN(C)C)cc1)c1ccccc1 | 50.1 µM (active)
8 | O=C(O)c1cc(O)c2c(c1)C(=O)c1cccc(O)c1C2=O | inactive
9 | O=c1[nH]cnc2c1ncn2[C@H]1CC[C@@H](CO)O1 | inactive
10 | O=C1NC(=O)C(c2ccccc2)(c2ccccc2)N1 | inactive
11 | O=C(O)Cc1cccc2ccccc12 | inactive
12 | CC(=O)c1ccc(S(=O)(=O)NC(=O)NC2CCCCC2)cc1 | inactive
13 | CCn1cc(C(=O)O)c(=O)c2ccc(C)nc21 | inactive
14 | CCCNC(=O)NS(=O)(=O)c1ccc(Cl)cc1 | inactive
